Most compounds without a hit are left out; they make up all but 2.4% or so of the library.
D2 ag-1 = activates the human D2 dopamine receptor | DiscoveRx PathHunter D2 beta-arrestin, luminescence, 90 min; 100% = 57 uM dopamine signal | activation, % (test concentration not listed) | hit rate 0.084% among 360,000; in the data active = activation above about 40%; inconclusive = between about 15% and that limit
Target sequence (P14416 whole entry, looked up): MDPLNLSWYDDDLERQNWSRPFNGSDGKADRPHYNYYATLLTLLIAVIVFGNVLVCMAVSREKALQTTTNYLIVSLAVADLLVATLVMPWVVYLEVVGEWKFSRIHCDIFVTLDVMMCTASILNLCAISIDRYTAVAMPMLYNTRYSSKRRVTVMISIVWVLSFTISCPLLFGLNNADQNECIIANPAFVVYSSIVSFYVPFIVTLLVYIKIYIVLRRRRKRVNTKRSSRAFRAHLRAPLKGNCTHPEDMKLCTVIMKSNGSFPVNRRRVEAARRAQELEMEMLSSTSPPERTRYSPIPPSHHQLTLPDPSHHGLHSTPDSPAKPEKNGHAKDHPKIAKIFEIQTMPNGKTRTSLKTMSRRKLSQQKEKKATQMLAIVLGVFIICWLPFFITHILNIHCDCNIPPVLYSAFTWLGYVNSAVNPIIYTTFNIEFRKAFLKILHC
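DiscoveRx PathHunter D2 beta-arrestin cells (2,100/well) attached overnight, then compound-stimulated 90 min at 37 C in HBSS/10 mM HEPES/0.1% Tween-20 buffer; beta-galactosidase complementation read by luminescence after 1 h at ambient temperature. Dopamine 57 uM final (EC100) as control.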
D2 antagonist = antagonizes the human D2 dopamine receptor | HEK293 TREx D2 cells, calcium flux, dopamine EC80 | inhibition, % at 10 µM | hit rate 2% among 340,000 | AID 485344; in the data active = inhibition above about 30%; inactive = below that, where a call was filed; note: 0% is about no effect
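Calcium flux kinetic readout in an inducible HEK293 TREx D2 line plated overnight at 30 C. After 180 s compound exposure, an EC80 dopamine challenge follows with another 180 s kinetic read to detect antagonism.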
D2 PAM-1 = potentiates the human D2 dopamine receptor allosterically. P14416. DiscoveRx D2 beta-arrestin cells, luminescence, 90 min; 100% = 57 uM dopamine signal. potentiation, % (concentration not given with the values). hit rate 0.23% among 360,000; in the data active = potentiation above about 50%; inconclusive = mostly about 30% to 49%
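D2 cells co-treated with compound plus 50 nM dopamine (EC20) for 90 min at 37 deg C to detect potentiation. Beta-arrestin recruitment was read as enzyme-fragment luminescence after 1 h at ambient temperature. Full response was set by 57 uM dopamine.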
D2 ag-2 = activates the human D2 dopamine receptor; P14416; HEK293 T-REx D2 cells, calcium flux agonist mode; activation, % at 2 µM; hit rate 0.53% among 340,000; AID 485358;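 active = activation over 3 SD above normal in the single-dose calcium agonist read, cut at about 30% in these data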; note: 0% is about no effect
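Agonism is scored from calcium flux in a force-coupled, inducible HEK293 cell line expressing D2, read kinetically for 180 s after compound addition against dopamine controls.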
D2 PAM-2 = positive allosteric modulators of human D2 dopamine receptor. P14416. potentiation, % at 10 µM. HEK293 T-REx D2, calcium flux, EC20 dopamine potentiation. hit rate 0.34% among 340,000;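 active = potentiation over 3 SD above the plate norm, cut at about 30% in these data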; note: 0% is about no effect
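Potentiation of an EC20 dopamine calcium response is measured in a force-coupled, tetracycline-inducible Hek293 Trex D2 line. Compound-only kinetic reads over 180 s flag agonists before dopamine addition.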
The depositor's hits bear a star; ? = inconclusive; . = not tested or not shown.

SMILES	D2 ag-1	D2 antagonist	D2 PAM-1	D2 ag-2	D2 PAM-2
O=S(=O)(c1ccc(F)cc1)N1CCC(n2c(C(F)(F)F)nc3cccnc32)CC1	.	.	.	-0.3	-6.9
COc1ccccc1Cn1cc(C(=O)c2ccc(C)cc2)c(=O)c2cc(C)ccc21	.	.	.	-2.2	-5.9
CCc1nnc(SCC(=O)Nc2cccc(C(F)(F)F)c2)c2cc3oc(C)cc3n12	.	.	.	0.3	1.2
CCc1cccc(C)c1NC(=O)CSc1nnc(C)o1	-0.1	0.2	6.1	0.7	37.3*
Cc1ccc2nc(Nc3ccccc3)c(C=O)c(=O)n2c1	5.6	-1.0	19.7	0.5	36.8*
CC(C)(C)C1(c2ccccc2)NC(=O)N(CC(=O)N2CCOCC2)C1=O (centres undefined)	1.9	43.8*	9.8	0.4	-17.4
Cc1ccc2nc(SCC(=O)c3ccc(Cl)cc3)nc(=O)n2c1	-4.7	32.1*	-1.1	-0.6	12.7
COc1ccc(S(=O)(=O)N2CCN(C)CC2)cc1C(=O)Nc1ccccc1	-0.4	-7.3	0.6	0.8	-1.1
Cn1c(=O)n(C)c2cc(CNCc3ccc(F)cc3)ccc21	.	.	.	0.6	-18.2
Cc1cc2nc(-c3ccccc3)c(CC(C)(C)C)n2c(C)c1Br	-3.4	.	-1.6	.	.
COc1cccc(-c2nc(SCC(=O)NCC3CCCO3)c(-c3ccc(Cl)cc3)[nH]2)c1 (centres undefined)	.	.	.	2.6	-22.0
Cc1cccc(N(C)C(=O)CCNS(=O)(=O)c2ccc3c(c2)CCN3C(=O)C2CC2)c1	.	.	.	5.5	5.7
COc1ccc(S(=O)(=O)NC2CCSc3ccccc32)cc1NC(C)=O (centres undefined)	-1.2	-2.3	-3.9	-0.4	16.1
COc1ccc(-n2c(CCC(=O)O)ccc2-c2ccc(F)cc2)c(OC)c1	1.4	6.6	-9.8	0.0	32.2*
CCN(CC)CCNC(=O)c1cc2c(=O)n(C)c3ccccc3c2n1C	-1.8	37.0*	-12.7	0.1	15.3
CC(=O)c1ccc2c(c1)Nc1ccccc1S2	?	6.9	51.9*	0.0	-3.0
COc1ccc(NS(=O)(=O)c2ccc(Oc3ncccn3)cc2)cc1	1.2	-3.0	0.1	1.1	45.9*
Cc1cc(C)c(C(=O)OCc2csc(CC(=O)Nc3ccccc3C)n2)c(C)c1	2.0	-8.5	0.3	-0.1	13.3
Cc1cccc(NC2=C/C(=N/S(=O)(=O)c3cccs3)c3ccccc3C2=O)c1	?	-10.3	95.7*	-1.5	5.5
COc1cc(C(=O)N2CCN(c3ccc(Nc4ccccc4)nn3)CC2)cc(OC)c1OC	.	.	.	0.3	-1.2
C/C(=N\NC(=O)c1ccccc1F)c1ccc(C#N)cc1	0.3	36.4*	-4.5	2.4	5.5
O=C(NCc1ccccc1)c1ccc(N2CCC3(CC2)CC(c2ccccc2)=NO3)c([N+](=O)[O-])c1	0.4	-15.6	11.0	0.2	-0.9
COc1ccccc1N1CCN(C(=O)CN2C(=O)COc3ccc(S(=O)(=O)N4CCOCC4)cc32)CC1	.	.	.	0.1	-3.0
N#CN=C(c1ccccc1)c1ccccc1	-0.1	7.3	-3.5	0.5	0.9
O=[N+]([O-])c1nn(-c2ccc3c(c2)OCCO3)n(O)c1=NC1CCCCCC1	?	-13.0	85.3*	0.1	5.5
SMILES	D2 ag-1	D2 antagonist	D2 PAM-1	D2 ag-2	D2 PAM-2
Cc1[nH]c(=S)[nH]c(=O)c1Cc1ccc(OCC(C)C)cc1	-1.8	30.7*	-2.6	-0.8	-5.1
CN1CCN(C(=O)CCN2C(=O)/C(=C/c3cccc(Br)c3)SC2=S)CC1	-2.7	31.0*	-7.9	0.5	3.1
CCCn1ccc2c(OCC(=O)Nc3ccc(C(F)(F)F)cc3)cccc2c1=O	.	.	.	0.3	-7.3
O=C(Nc1ccnn1C1CCN(C(=O)c2cccnc2)CC1)c1cccc(F)c1	0.0	.	-10.0	.	.
CCC(C(=O)Nc1cc(C(F)(F)F)ccc1Cl)n1nc(C)c2sc3ccccc3c2c1=O (centres undefined)	.	.	.	0.1	7.9
COc1ccc(C(CNC(=O)c2cccc(S(=O)(=O)N3CCCC(C)C3)c2)N(C)C)cc1 (centres undefined)	0.9	76.4*	-6.0	-0.2	-33.8
COc1ccc(CNc2nc(=S)[nH]c3cc(OC)c(OC)cc23)cc1	1.2	34.0*	-10.4	0.3	-9.9
CC(=O)c1c(N2CCCCC2)nc(=S)n(Cc2ccccc2)c1C	-0.3	-29.5	7.6	-0.8	4.7
CCCC(=O)Nc1nc2nc(-c3ccccc3)cc(=O)n2[nH]1	-1.4	31.8*	-6.5	0.0	3.0
CCOC(=O)c1c(NC(=O)C[n+]2ccccc2)sc2c1CCCC2	-4.3	45.8*	-38.5	-0.1	-21.9
CCCCCCc1cc2cc(/C(N)=N/NC(=O)c3ccncc3)c(=O)oc2cc1O	3.2	-1.9	-6.5	34.4*	13.9
O=C(CSCc1ccc(Cl)cc1Cl)Nc1ccc(O)cc1C(=O)O	11.5	20.8	59.1*	2.6	2.8
Cc1ccc(CN2CCN(/N=C/c3cccs3)CC2)cc1	-1.2	33.8*	-29.6	-0.7	-24.6
CCc1ccccc1NC(=O)Cn1nc(N2CCN(c3ccccc3OC)CC2)ccc1=O	.	.	.	-0.7	6.4
CCc1cccc(NC(=O)Nc2cccs2)c1	1.3	32.4*	-38.1	1.0	-10.7
COc1ccc(C)c(NC(=O)NCCc2cnc[nH]2)c1	0.3	37.7*	-27.4	-0.1	-10.4
CC(=O)Nc1ccc(S(=O)(=O)N2CCCN(S(=O)(=O)c3ccc(NC(C)=O)cc3)CC2)cc1	-0.1	3.1	6.9	0.1	4.9
CC1=CC(C)(C(Cl)Cl)C(C)=CC1=O (centres undefined)	-0.2	16.6	-7.6	0.6	69.6*
CCCCC(=O)N1CCc2cc(OC)c(OC)cc2C1COc1ccc(C(=O)OCC)cc1 (centres undefined)	.	.	.	0.7	-2.0
Nc1ccc2c(Cl)cc(Cl)cc2c1	-0.2	.	-5.2	.	.
CNC(=O)c1sccc1-n1cccc1	-1.0	-8.9	-18.7	-0.1	-0.1
Cc1nn(C)c(C)c1CCC(=O)N1CCCC(Nc2ccc(C(C)C)cc2)C1 (centres undefined)	-0.6	-24.3	-7.2	0.5	36.2*
COC(=O)c1c(NC(=O)CN2CCN(c3ccccc3OC)CC2)c2c(C)cccc2n1C	.	-10.3	.	52.3*	-14.7
O=C(Cc1ccc(NC(=O)C2CCN(C(=O)C3CC3)CC2)cc1)Nc1ccc(C(=O)N2CCOCC2)cc1	0.1	.	-4.4	.	.
